Measured values published in the supplement of paper PMC3334620.
Whole data set: some 33,000 sequences, median “E-score (-0.5 to 0.5)” near -0.016, cut for the highest 2% near 0.3. For the sample, the highest values were picked, then their nearest neighbours and some sequences at random.

Biological target: T1, Yer184c (UniProt P39961)
T1 sequence: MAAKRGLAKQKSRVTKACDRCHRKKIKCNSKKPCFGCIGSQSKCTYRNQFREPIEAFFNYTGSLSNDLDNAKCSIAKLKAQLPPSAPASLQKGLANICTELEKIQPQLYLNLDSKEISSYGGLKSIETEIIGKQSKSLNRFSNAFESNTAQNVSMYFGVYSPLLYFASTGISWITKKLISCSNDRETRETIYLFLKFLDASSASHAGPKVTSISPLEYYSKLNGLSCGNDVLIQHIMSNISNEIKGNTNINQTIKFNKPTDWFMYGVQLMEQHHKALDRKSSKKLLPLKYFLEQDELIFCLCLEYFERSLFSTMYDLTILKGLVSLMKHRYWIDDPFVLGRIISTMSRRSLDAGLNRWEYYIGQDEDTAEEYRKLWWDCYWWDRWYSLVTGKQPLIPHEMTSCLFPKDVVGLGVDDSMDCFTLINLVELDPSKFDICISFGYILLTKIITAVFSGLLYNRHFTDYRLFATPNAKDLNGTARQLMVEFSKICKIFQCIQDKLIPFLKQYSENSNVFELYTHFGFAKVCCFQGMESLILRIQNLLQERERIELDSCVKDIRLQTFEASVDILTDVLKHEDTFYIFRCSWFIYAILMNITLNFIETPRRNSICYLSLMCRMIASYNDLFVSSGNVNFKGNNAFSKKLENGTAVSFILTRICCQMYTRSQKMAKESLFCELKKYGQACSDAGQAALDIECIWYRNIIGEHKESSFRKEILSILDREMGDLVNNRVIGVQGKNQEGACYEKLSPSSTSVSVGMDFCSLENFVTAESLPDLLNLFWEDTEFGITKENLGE
Test: PBM E-score (8-mer binding enrichment) (E-score (-0.5 to 0.5)); higher = stronger / more preferred TF binding
Settings: protein concentration: 100 nM; construct: GST-full length
How it was run: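 Each ungapped eight-base word and its reverse complement, pooled, received an E-score from the Universal PBM Analysis Suite. Underlying scans, normalised with masliner, recorded fluorescent anti-GST bound to GST-tagged yeast transcription factors. These were applied at about 100-200 nM to universal all-10-mer Agilent arrays double-stranded by primer extension.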

Row | Sequence | PBM E-score
1 | ACCCAGTG | -0.306
2 | CTCCGTAA | 0.0982
3 | AGCCCGTA | -0.276
4 | AGCACTCG | -0.0898
5 | TAGGTGAA | 0.0169
6 | AGTGGCCC | -0.153
7 | TCATCCGA | 0.34
8 | GCGAATGA | 0.149
9 | AAATGATT | 0.316
10 | CCGCCGGA | 0.316
11 | CCGGCTGA | 0.327
12 | CCGGGCCG | 0.429
13 | AGCGGAGA | -0.0382
14 | GGGAAATA | 0.0562
15 | CCATCTTC | 0.173
16 | AGTTATGG | -0.0312
17 | GGGCCGGA | 0.244
18 | ATGGACAT | 0.0596
19 | CTTTATAA | 0.0517
20 | GCTCTTCC | 0.0925
21 | CTCTTATA | 0.145
22 | CAAGCGCA | 0.0414
23 | CCACGGAA | 0.338
24 | CTCCGGTC | 0.248
25 | GCCGAAGA | 0.315

Row | Sequence | PBM E-score
26 | CGCCGAAA | 0.293
27 | AGAGGCGC | -0.119
28 | CCTCGGAG | 0.277
29 | CGATCACG | 0.165
30 | ATTTTCGA | 0.121
31 | CGAGGATC | 0.0927
32 | ATCCGAAT | 0.419
33 | ATATTGGC | -0.0624
34 | GGATTCCC | -0.173
35 | GAACCGGC | 0.18
36 | CGGCGCAA | 0.178
37 | GCACTACA | -0.142
38 | GCGGCTTA | 0.025
39 | CTTGGATC | -0.0713
40 | ATGCGGAA | 0.271
41 | CCGAACAA | 0.322
42 | ATCGGCCA | 0.125
43 | ACACTCCA | -0.127
44 | GCCAACCC | -0.059
45 | ACATACTC | 0.0395
46 | GCCGGAAA | 0.426
47 | ACGGCAGC | 0.161
48 | CGGAAACC | 0.188
49 | CGGGGAGC | -0.0385
50 | GGACTTTA | 0.156

Row | Sequence | PBM E-score
51 | AACCGGTG | 0.214
52 | AGGGATGA | -0.133
53 | TCAAGCCA | -0.0394
54 | AGGTGAAC | -0.112
55 | ATGCCAGA | 0.0873
56 | GCCCGGAC | 0.192
57 | GGAAAAAA | 0.304
58 | ATTAAAAC | 0.286
59 | ATCATTAA | 0.307
60 | ACATTAAA | 0.0822
61 | AATTCGGT | 0.301
62 | ATTCCAGC | -0.0455
63 | CTCCCACA | -0.184
64 | ACACCGGA | 0.246
65 | GTCCCCGA | -0.142
66 | ACCCGCGT | -0.0424
67 | AGCGGATC | 0.204
68 | AAGTATTC | 0.0574
69 | AGAGCTCA | -0.142
70 | ACCTTCAT | -0.00129
71 | AAATAAAG | 0.045
72 | CCTGGTAC | -0.0559
73 | GGCCGGGA | 0.292
74 | ATATAAAG | 0.0639
75 | GGCTTAAC | -0.0348

Row | Sequence | PBM E-score
76 | CGTTCAGA | -0.0522
77 | GCATCCGA | 0.176
78 | AACAGCTG | 0.0223
79 | CTAGAAAG | -0.0631
80 | AGCCGAGG | 0.336
81 | CCCGGAAA | 0.396
82 | CCAGCCTA | -0.206
83 | AACGGAGC | -0.0449
84 | CGGAATTA | 0.352
85 | CGGAAGCA | 0.332
86 | CAAGCGTC | -0.0502
87 | CAAATGAG | -0.104
88 | GACGGCCA | -0.117
89 | ATGCCGTA | 0.196
90 | AAATATGT | 0.304
91 | GTTCCAAA | 0.158
92 | CATGCCGC | 0.181
93 | CTAGTGAG | -0.0187
94 | ACGAGCCG | 0.22
95 | AGCCCAAG | -0.228
96 | AGCTTTTC | 0.0452
97 | ATTTCTCG | 0.308
98 | CCGGACCA | 0.297
99 | ATATATCC | 0.318
100 | AAACCGGC | 0.313

Row | Sequence | PBM E-score
101 | AAACCCGC | 0.135
102 | AACGGAAC | 0.333
103 | TATTCGCA | 0.0122
104 | CGGGGAAA | 0.15
105 | GAGCCGCC | 0.0613
106 | AAACGCCG | 0.334
107 | CAACGCCG | 0.294
108 | AATATATG | 0.153
109 | AATAGCGG | 0.0178
110 | CTTGTCTC | 0.0611
111 | CCCCGGAC | 0.0445
112 | TCACGGAA | 0.341
113 | ACCGGCCA | 0.173
114 | CTCGGATC | 0.241
115 | TCGGGAAA | 0.309
116 | AGTAGCCG | 0.198
117 | ATTTTCGC | 0.111
118 | ATCGGCGA | 0.128
119 | CCTCCGGC | 0.3
120 | AGCAGCAT | -0.206
121 | TCGATTAA | 0.148
122 | CCGGGATC | 0.339
123 | AATGGCCC | -0.247
124 | ACGAACAA | 0.275
125 | CACAATCA | 0.00768

Row | Sequence | PBM E-score
126 | ATGAAACA | 0.02
127 | CCTTGCTC | -0.141
128 | CGGAAGCC | 0.211
129 | ATCCGGAG | 0.398
130 | AACATGGC | -0.317
131 | CTCCGAGA | 0.247
132 | TCTCGGAA | 0.334
133 | ACGCCCGA | 0.056
134 | GATCGGAA | 0.279
135 | CCGGCGGA | 0.369
136 | ATATTTAA | 0.306
137 | TATCTAAA | 0.0877
138 | CCGGACTA | 0.273
139 | ACCCAATA | -0.0358
140 | CGCGGCCG | 0.251
141 | CCGGACAA | 0.29
142 | CATGGTAC | -0.223
143 | AAGCGCTC | 0.0112
144 | ATATATAG | 0.282
145 | ATCTCGGG | 0.219
146 | GTTAGAGA | -0.0529
147 | CAAGCCTG | -0.271
148 | CGGATAAA | 0.417
149 | ATTCCGAG | 0.353
150 | GGTCCGAA | 0.303

Row | Sequence | PBM E-score
151 | CATTGTGA | -0.164
152 | ACGGATTC | 0.197
153 | ACCGGCAG | 0.0457
154 | GCATTAAA | 0.149
155 | ACGCGGCC | -0.0466
156 | AGTTAACC | -0.0162
157 | CAGCTCCG | 0.222
158 | GCCGAAAA | 0.439
159 | ATTATGGC | 0.0693
160 | ATTGTTCA | 0.112
161 | GGCGCCTA | -0.0826
162 | AACATCCC | 0.141
163 | GCAAGAAA | 0.161
164 | CATCTCCG | 0.37
165 | AATTCGGG | 0.103
166 | ATTCCGTC | 0.149
167 | AGCCCTCC | -0.201
168 | AAACCGGA | 0.306
169 | AAGACCAA | 0.052
170 | AGACCAAC | -0.108
171 | CCCCGGAA | 0.151
172 | CGCAAGTA | 0.0344
173 | AAATCGAT | 0.0714
